Reference: PubChem BioAssay (NCI)
The panel holds about 79,000 compounds, 15% with a hit somewhere; the sample as a whole holds those more often. Values without a mark were called inactive. Calls of active or inactive are those of the source. Cut-off read from the data, not from the text of the source: active = growth inhibition above about 70%; inactive = the rest.

test: NCI Yeast Anticancer Drug Screen. Data for the sgs1 mgt1 strain (AID 161);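 note: 0% = growth of cultures given vehicle only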; details: S. cerevisiae sgs1 mgt1 strain, at 50.0 µM, active compounds read high
Experimental: Growth inhibition of yeast strains with defined genetic alterations is measured as a screen for potential anti-cancer activity. Selected strains with alterations in DNA damage repair or cell cycle control were exposed to compounds and growth inhibition was measured relative to vehicle treated controls. The strain used in this assay is sgs1 mgt1

Row | Compound | growth inhibition
1 | CCOC(=O)CC(=O)c1ccc(Cl)cc1 | 11.4%
2 | CCc1n[nH]c(=O)n1/N=C/c1ccc(C)cc1 | -4.85%
3 | COc1ccc(C(C)=C(C#N)C#N)cc1 | -5.65%
4 | O=C(NC(CS)C(=O)O)c1cnc2ccccc2n1 (stereo not given) | 21.2%
5 | O=C(O)C1COCOC1c1ccccc1 (stereo not given) | 3%
6 | CC(NNC(=S)N1CCCC1)c1cccc[n+]1[O-] (stereo not given) | 8.4%
7 | CNc1cccc2c1C(=O)c1ccccc1C2=O | 19.4%
8 | CC(CC(=O)O)C1(C)C2CCCCC2C2CCCCC21 (stereo not given) | 5.75%
9 | CC(=O)OCCCC1CO1 (stereo not given) | -1.4%
10 | O=C1CC2(CCCc3sccc32)C(=O)N1 (stereo not given) | 1.55%
11 | Cc1ccc(S(=O)(=O)c2c(N)c3nccn3c3nc4ccccc4nc23)cc1 | -77.5%
12 | CC(=O)c1c(C)c(C)c(=O)n(C/C=C(\C)CCC=C(C)C)c1O | 98.7% (active)
13 | Cc1ccc(N2CCN(C(=O)c3ccccc3)CC2)cc1 | -2.45%
14 | [Fe+2].[Fe+2].c1ccc2c(c1)-c1nc-2nc2[n-]c(nc3nc(nc4[n-]c(n1)c1ccccc41)-c1ccccc1-3)c1cc3c4nc5nc(nc6[n-]c(nc7nc(nc([n-]4)c3cc21)-c1ccccc1-7)c1ccccc61)-c1ccccc1-5 | -14.2%
15 | CCOC(=O)CNc1nnnn1C1OC(CO)C(O)C1O (stereo not given) | -11.4%
16 | CCN(CC)C(=S)SCCC(N)=O | -2.8%
17 | O=[N+]([O-])c1ccc(-c2csc(NCC3CCCO3)n2)cc1 (stereo not given) | 49.9%
18 | O=C(Nc1ccc(N=C=S)cc1Cl)c1ccc2ccccc2c1O | 6.75%
19 | Cc1nc2ccccc2c(=O)n1NC(=S)Nc1ccc(Cl)cc1 | 4.25%
20 | O=C(C[n+]1ccccc1Cl)c1ccc(I)cc1 | 53%

Row | Compound | growth inhibition
21 | CC(=O)CC(C)(C)NNC(N)=S | 14.3%
22 | Cc1cc(C(C)(C)C)ccc1S(=O)(=O)/C=C/c1ccccc1 | -6.1%
23 | CCCCNC(=O)NC1CC(OC2CC(O)(C(C)=O)Cc3c(O)c4c(c(O)c32)C(=O)c2c(OC)cccc2C4=O)OC(C)C1O (stereo not given) | 22.9%
24 | CCOC(=O)C1Cc2cc(C)c(C)cc2N(C)C1=O (stereo not given) | 5.9%
25 | CSc1ccc(NC(=S)NN(C)C)cc1 | -15.2%
26 | NC(=O)CCCC(C(N)=O)(c1ccccc1)c1ccccc1 | 3.25%
27 | CCCOc1ccc(C(N)=S)c2ccccc12 | 8.45%
28 | CCCCN(C(=O)CCC)c1ccccc1 | -11.9%
29 | OCc1ccc(F)cc1CO | -2.85%
30 | CCOC(=O)C(/C(=N\NC(=O)OC)C(=O)Nc1cc(OC)ccc1OC)c1cnc2ccccc2n1 (stereo not given) | -45.4%
31 | CC(=O)OCC1OC(OC(C)=O)C(NC(=O)CNC(=O)OCc2ccccc2)C(OC(C)=O)C1OC(C)=O (stereo not given) | -16.9%
32 | CCN(Cc1cc(Nc2ccnc3cc(Cl)ccc23)ccc1O)C(=O)N1CCN(C)CC1 | 20.5%
33 | CCCCCCCCCCCCCCCC[Si](Cl)(Cl)Cl | -5.85%
34 | COC(=O)CCC(NC(=S)N/N=C(\C)c1cccs1)C(=O)OC (stereo not given) | 17.3%
35 | CCOc1nc(N)nc(C)c1N=Nc1cccc([N+](=O)[O-])c1 | 7%
36 | C=CCCCOC(C)=O | 12.5%
37 | CC(=O)C1=CN(C)c2ccccc2S1 | 12.2%
38 | Cc1ccc2oc(=O)c3c(O)c4cccc(OC5OC(C)C6O[C@@H](c7ccccc7)OC6C5OC5OC(C)C(O)C(O)C5O)c4c4oc(=O)c1c2c34 (stereo not given in full) | 91.5% (active)
39 | O=C(/C=C(\C(=O)c1ccccc1)c1ccccc1)c1ccc(Cl)cc1 | -4.45%
40 | CC(=O)/C(C(=N)C(=O)c1ccccc1)=C(\C)O | 3.5%
